Only some compounds are listed: those with a hit (about 0.41% of all), similar ones and a draw of the others.
GAA inh = alpha-glucosidase (human) inhibition. P10253. purified human GAA, 4-MU-alpha-glucoside fluorescence. Potency, µM (titrated, usually from 76.9 µM), without a hit: top-dose activity change, negative = inhibition, usual class: inhibitors. hit rate 0.005% among 200,000. AID 1466;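 note: plate controls were uninhibited enzyme wells for no effect and no-enzyme background for full effect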
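Human alpha-glucosidase, 4 nM, pre-mixed with test compounds before 400 uM 4-methylumbelliferyl substrate; 20 min room temperature at pH 5.0. Fluorescence read after pH 10 stop; AC50 values from Hill-equation fits.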
Lamin A splicing = LMNA splicing modulation. Potency, µM (series often up to 46.1 µM), for the others: top-dose ratio change, negative = inhibition, hits mostly inhibitors. AID 1487. hit rate 0.01% among 200,000. HeLa LMNA splicing GFP/RFP minigene ratio, 48 h; active = well fitted inhibition curve with a large enough effect in the signal ratio, with a control signal flat, not every such curve was filed as active; inconclusive = small, poorly fitted or top-dose-only effect, or effect the other way, or a change in a side signal; the % refers to the signal ratio
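S3 HeLa cells stably expressing lamin A-EGFP splicing minigene plus DsRed2, 600 cells/well, 48 h compound exposure at 37C. Laser-scanning cytometry; analysed as GFP (500-530 nm)/RFP (575-640 nm) total intensity ratio; 0.5% DMSO vehicle.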
GAA spleen mod = lysosomal alpha-glucosidase (human) modulation; human spleen homogenate, 4-MU-alpha-glucoside fluorescence; Potency, µM (highest dose often 79.9 µM), for the others: at the highest dose activity change, negative = inhibition, hits mostly inhibitors; hit rate 0.006% among 240,000;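 note: 0% = enzyme with vehicle and -100% = no enzyme basal signal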
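AC50 values come from Hill-equation fits of concentration-response data, normalized to no-enzyme and full-activity controls. Enzyme source: 1 ug human spleen homogenate; 1 mM fluorogenic 4-MU glucoside, pH 5.0 citrate buffer, 37 C, 40 min.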
N370S GC = inhibits or activates N370S mutant glucocerebrosidase | N370S GC spleen homogenate, 4MU-glucoside fluorescence | Potency, µM (top dose mostly 59.4 µM), for inactives: top-dose activity change, negative = inhibition, usual class: inhibitors | hit rate 0.092% among 330,000 | AID 2101;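 note: 0% = full enzyme activity and -100% = no enzyme basal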
GAA glycogen = inhibitors or activators of human alpha-glucosidase glycogen cleavage | P10253 | Potency, µM (doses to about 76.4 µM), for the others: at the highest dose activity change, negative = inhibition, most hits filed as inhibitors | recombinant GAA, glycogen substrate, Amplex Red glucose oxidase fluorescence | hit rate 0.38% among 300,000 | AID 2100;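 note: 0% = full enzyme reaction and -100% = no-enzyme basal signal; the screen sought inhibitors and activators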
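Recombinant human alpha-glucosidase (4 nM final) hydrolysed bovine liver glycogen (30 ug) for 40 min at 37 C in pH 5.0 citrate/phosphate with 0.01% Tween-20. Released glucose detected by glucose oxidase/Amplex Red, Ex 573/Em 610 nm. Compounds up to 77 uM; AC50 from Hill fits.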
* hit, by the source's call; [ ] = dose if it differs, or a comment. Unless noted, calls come from the whole dose curve; as a rule, active = well fitted curve in the direction sought with a large enough effect; inconclusive = small, poorly fitted or top-dose-only effect, or another doubt; inactive = no such curve, though single readings can be large; an effect the other way counts as inactive or inconclusive. Unless noted, % is set by controls: 0 for no effect and ±100 for the full control effect; potency is the fitted concentration of half-maximal effect.

Nc1nc(N2CCN(c3ccc(Cl)cc3)CC2)n[nH]1 was read as GAA inh 10%, Lamin A splicing -10%[46 µM], GAA spleen mod -14%, N370S GC -7% and GAA glycogen inconclusive.
COc1ccc(OC)c(NC(=O)c2cc3c(=O)n4cccc(C)c4nc3n2C)c1 was read as Lamin A splicing -3%[46 µM] and GAA glycogen 12%[76.3 µM].
For Cc1cc(O)ccc1N=Cc1c(C(F)(F)F)[nH][nH]c1=O the results were GAA inh -11%, Lamin A splicing inconclusive, GAA spleen mod 3%, N370S GC -5% and GAA glycogen 22µM*.
Screening O=C(NNc1ccc(-c2csnn2)cc1)c1ccccc1C(F)(F)F returned GAA inh 1%, GAA spleen mod 4%, N370S GC 0% and GAA glycogen 9.9µM*.
For C=CCOC(=O)Nc1c(C(=O)OC)[nH]c2ccccc12 the results were GAA inh -3%, Lamin A splicing -4%, GAA spleen mod -12%, N370S GC -27% and GAA glycogen -1%.
`CC(C)(C)/C(O)=C/c1nc2cc(Cl)ccc2oc1=O` gave GAA spleen mod 3%, N370S GC -9% and GAA glycogen 3.2µM*.
`NNC(=O)c1cc2sccc2s1` gave GAA inh 2%, GAA spleen mod -2%, N370S GC 7% and GAA glycogen 25µM*.
COc1ccco1 was read as GAA spleen mod 3% and N370S GC -2%.
For O=C(NNc1ccc(C2CCCCC2)cc1)C(O)(c1ccccc1)c1cccs1 (centres undefined) the results were GAA inh -14%, Lamin A splicing inconclusive, GAA spleen mod -15%, N370S GC inconclusive and GAA glycogen 20µM*.
`NC(=S)N/N=C/c1c(O)ccc2ccccc12` gave GAA spleen mod 18%, N370S GC -4% and GAA glycogen inconclusive.
For COc1ccc(C(O)C2=CCCC2=O)cc1 (centres undefined) the results were GAA spleen mod -5% and N370S GC 21%.
Cc1ccc(S(=O)(=O)NNC(=O)C(=O)NNc2ccccn2)cc1 was read as GAA inh 0%, Lamin A splicing inconclusive, GAA spleen mod -8%, N370S GC 5% and GAA glycogen 3.5µM*.
Screening COc1ccc(CNc2nc(-c3cccnc3)nc3ccccc23)c(OC)c1 returned Lamin A splicing inconclusive, GAA spleen mod 2% and N370S GC 11µM*.
`CCOC(=O)c1[nH]nc(-c2cc(CC)c(O)cc2O)c1-c1cscn1` gave GAA inh -5%, Lamin A splicing inconclusive, GAA spleen mod 7%, N370S GC -7% and GAA glycogen 12µM*.
For CC(C)c1cc(NC(=O)c2ccccc2)cc(C(C)C)c1O the results were GAA inh -7%, Lamin A splicing inconclusive, GAA spleen mod -1%, N370S GC 23% and GAA glycogen inconclusive.
For COC(=O)c1[nH]c2ccc(C)cc2c1NS(=O)(=O)c1ccc(F)cc1 the results were GAA inh 8%, Lamin A splicing 8%, GAA spleen mod -5%, N370S GC -36% and GAA glycogen 10µM*.
COc1ccc(OC)c(NC(=O)Nc2ccccc2C)c1 was read as GAA inh inconclusive, Lamin A splicing 4%, GAA spleen mod 3%, N370S GC 2% and GAA glycogen 2%.
`COc1ccc(NC(=S)N(CCc2c(C)[nH]c3ccc(C)cc23)Cc2cccnc2)cc1` gave GAA inh -10%, Lamin A splicing inconclusive, GAA spleen mod 5%, N370S GC -9% and GAA glycogen -16%.
`O=C(N/N=C/c1ccc(O)c(O)c1)c1ccc(CSc2cccc3cccnc23)cc1` gave GAA inh -8%, Lamin A splicing 23%, GAA spleen mod -5%, N370S GC -5% and GAA glycogen 14µM*.
For O=C(Cn1nc(Cc2cccnc2)c2ccccc2c1=O)Nc1ccc(F)c(Cl)c1 the results were GAA glycogen 0%[76.3 µM].
For CC1=Nc2cccc3cccc(c23)N1 the results were GAA inh -5%, Lamin A splicing inconclusive, GAA spleen mod 3%, N370S GC -4% and GAA glycogen 14µM*.
For Nc1ccc(NC(=S)Nc2ccccc2)cc1 the results were GAA inh -4%, Lamin A splicing -18%[46 µM], GAA spleen mod -1%, N370S GC 0% and GAA glycogen 0%.
Screening N#Cc1cccc(CS(=O)(=O)c2nc3ccccc3s2)c1 returned GAA spleen mod 2% and N370S GC 3%.
Screening CCOC(=O)/C(=N\Nc1ccc(OC)cc1)c1csc(Nc2ccccc2)n1 returned GAA inh -3%, Lamin A splicing -29%, GAA spleen mod -6% and GAA glycogen 25µM*.
Screening Oc1ccc(-c2nc3ccccn3c2Nc2ccc3c(c2)OCCO3)cc1 returned GAA glycogen 13µM*.
`Nc1n[nH]c2cc(=O)n(-c3cccc(C(F)(F)F)c3)nc12` gave GAA inh -10%, Lamin A splicing inconclusive, GAA spleen mod -19%, N370S GC 9% and GAA glycogen 32µM*.
For COc1ccc(CN2COc3ccc4c(-c5ccc(OC)cc5)cc(=O)oc4c3C2)cc1 the results were GAA glycogen -16%[76.3 µM].
O=S1(=O)CC/C(=N\Nc2ccccc2)c2ccsc21 was read as GAA inh 4%, Lamin A splicing inconclusive, GAA spleen mod -17%, N370S GC -6% and GAA glycogen 25µM*.
For CNC(=S)NNc1nc(N2CCOCC2)nc(N2CCOCC2)n1 the results were GAA inh -5%, GAA spleen mod 7%, N370S GC 0% and GAA glycogen 7.9µM*.
O=c1cc(-c2ccc(C3CCCCC3)cc2)[nH][nH]1 was read as GAA inh -3%, Lamin A splicing inconclusive, GAA spleen mod 9%, N370S GC 7% and GAA glycogen 16µM*.
For Cc1ccccc1OC1=NS(=O)(=O)c2ccccc21 the results were GAA inh inconclusive, Lamin A splicing inconclusive, GAA spleen mod -3%, N370S GC 0% and GAA glycogen -6%.
